According to PubChem BioAssay:
Where “and” joins values, the source holds several entries; their conditions need not be identical. Equal entries are not always repeated. Calls of active or inactive are those of the source.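 Rule for the calls, unless noted: active = compounds whose cell count with miR-34 switched on is under 0.7 times the count with it off; inactive = the rest.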

What was measured:
[1] = sensitizers of A549 cells to miR-34 induction, primary screen, imaging, A549 dox-inducible miR-34, nuclei and caspase counts (AID 1347080); conditions: A549 miR-34 inducible, Hoechst nuclei count, 48 h; note: test concentration not given here
[2] = survival rescue of mitochondrial mutant cells in low glucose, primary screen, MELAS cybrids, Rieske KO mouse fibroblasts, CellTiter-Glo (AID 1508586;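 active = mean z-score across replicates of 1.96 or higher in either the MELAS or the Rieske mutant cell line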;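 note: test concentration not given here; z relative to plate mean and SD of compound and empty wells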)
[3] = viability rescue of complex I mutant cybrids, primary screen, cell-based, galactose medium, ATP luminescence (AID 1645843;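 active = z-score of at least 1.8 in each of two replicates, scored against plate mean and spread of sample wells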;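 note: positive z means more ATP and so rescue of galactose-driven cybrid death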); conditions: complex I mutant cybrid cells, 72 h, stronger effect = higher value
[4] = stronger effect = lower value, cell number ratio, induced over uninduced
[5] = measured here: relative caspase fold change +Dox/-Dox
[6] = measured here: total cells with miR-34 induction, stronger effect = lower value
[7] = measured here: total cells without miR-34 induction
[8] = MELAS cybrid survival, CellTiter-Glo 48 h, stronger effect = higher value
[9] = Rieske KO mouse fibroblast survival, CellTiter-Glo 72 h

Compound | fold change [1, 4] | fold change [1, 5] | cell count [1, 6] | cell count [1, 7] | z-score [2, 8] | z-score [2, 9] | z-score [3]
Cc1cccc(CN2CCN(c3ncnc4sccc34)CC2=O)c1 | 0.946 (inactive) | 2.04 | 4670 | 4940 | -0.529 (inactive) | -0.501 | 2.43 (inactive)
CN(Cc1cnc2ccccc2n1)C(=O)Nc1n[nH]c(-c2ccco2)n1 | 0.886 (inactive) | 0.927 | 8010 | 9030 | -0.974 | 3.4 | 0.175 (inactive)
Cc1nsc(NC(=O)NCc2ccccc2-n2ccnc2C)n1 | 0.866 (inactive) | 1.23 | 9020 | 10400 | 0.0398 (inactive) | -0.281 | -0.575 (inactive)
CCn1ncc(NC(=O)Cn2cc(-c3ncnc4ccsc34)cn2)n1 | 0.848 (inactive) | 1.75 | 8160 | 9620 | -0.432 (inactive) | -0.147 | -0.53 (inactive)
CCCN1CCCCC1C(=O)Nc1c(C)cccc1C (stereo not drawn) | 0.891 (inactive) and 0.942 (inactive) | 1.17 and 1.76 | 9320 and 9310 | 10500 and 9880 | 0.0955 (inactive) | -0.512 | 0.57 (inactive)
Cc1csc2ncnc(-c3cccc4cccnc34)c12 | 0.931 (inactive) | 0.756 | 8530 | 9170 | -0.57 (inactive) | -0.471 | -0.505 (inactive)
O=C1CN(C(=O)Nc2nncs2)CCN1Cc1cccc(F)c1 | 0.896 (inactive) | 1.07 | 9320 | 10400 | 0.315 (inactive) | -0.441 | -0.53 (inactive)
CNC(=O)c1ccccc1-c1cccc2ccccc12 | 0.918 (inactive) | 0.701 | 8250 | 8980 | -0.403 (inactive) | -0.242 | -0.535 (inactive)
CCn1ncc(NC(=O)Cn2ccc(-c3ncnn3C)n2)n1 | 0.85 (inactive) | 1.24 | 8780 | 10300 | 0.204 (inactive) | -0.374 | -0.5 (inactive)
